Inconclusive results are not listed. Entries that show only a call come without a potency. Activity calls are given as the source filed them. The call rests on the fitted dose curve; in most records, active means well fitted curve in the direction sought with a large enough effect; inconclusive means small, poorly fitted or top-dose-only effect, or another doubt; inactive means no such curve, though single readings can be large; an effect the other way counts as inactive or inconclusive.
test: Confirmatory screen NINDS Rhodamine qHTS for Zika virus inhibitors (AID 1347161); settings: purified enzyme assay, Rhodamine110 substrate fluorescence, 15 min; series mostly up to 114 µM; further: nearly all actives have a fitted effect of over 60% in size; further: potency means the concentration at half of the fitted maximal effect
In short: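 Kinetic fluorescence (Ex 480 nm, Em 540 nm) over 15 min with 1.5 microM Rhodamine110 peptide and 25 nM linked protease.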

Compound	Potency
Fc1ccc(C(c2ccc(F)cc2)N2CCN(CC=Cc3ccccc3)CC2)cc1	inactive
CCOC(=O)[C@H](CCc1ccccc1)N[C@@H](C)C(=O)N1CCCC1C(=O)O (stereo partly drawn)	inactive
CCCCOCCOc1nc(-c2ccc(C(=O)O)c(F)c2)sc1C	49.3 µM (active)
CCCCC[C@H](O)C=C[C@H]1[C@H](O)CC(=O)[C@H]1CCCCCCC(=O)O	inactive
CC[C@H](C)n1cc(C)c2c(C(=O)NCc3c(C)cc(C)[nH]c3=O)cc(-c3ccc(N4CCNCC4)nc3)cc21	inactive

test: Vero cells viability qHTS for Zika virus inhibitors (AID 1347167); settings: cytotoxicity counter-screen (Zika); series mostly up to 45.9 µM
In short: (§1)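 To flag cytotoxic protease inhibitors, viability is measured by ATP-dependent luminescence (CellTiter Glo) after cells attached overnight receive compound for 24 to 48 hours in DMEM with 4% FBS.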

Compound	outcome
Fc1ccc(C(c2ccc(F)cc2)N2CCN(CC=Cc3ccccc3)CC2)cc1	inactive
COc1cc(Cl)cn2c(-c3cccc(NC4CNC4)n3)cnc12	inactive
CCOC(=O)[C@H](CCc1ccccc1)N[C@@H](C)C(=O)N1CCCC1C(=O)O (stereo partly drawn)	inactive
CCCCOCCOc1nc(-c2ccc(C(=O)O)c(F)c2)sc1C	inactive
CCCCC[C@H](O)C=C[C@H]1[C@H](O)CC(=O)[C@H]1CCCCCCC(=O)O	inactive
CC[C@H](C)n1cc(C)c2c(C(=O)NCc3c(C)cc(C)[nH]c3=O)cc(-c3ccc(N4CCNCC4)nc3)cc21	inactive

test: HepG2 cells viability qHTS for Zika virus inhibitors (AID 1347168); settings: Zika counter-screen; series mostly up to 45.9 µM
In short: as §1

Compound	outcome
COc1cc(Cl)cn2c(-c3cccc(NC4CNC4)n3)cnc12	inactive
CCOC(=O)[C@H](CCc1ccccc1)N[C@@H](C)C(=O)N1CCCC1C(=O)O (stereo partly drawn)	inactive
CCCCOCCOc1nc(-c2ccc(C(=O)O)c(F)c2)sc1C	inactive
CCCCC[C@H](O)C=C[C@H]1[C@H](O)CC(=O)[C@H]1CCCCCCC(=O)O	inactive
CC[C@H](C)n1cc(C)c2c(C(=O)NCc3c(C)cc(C)[nH]c3=O)cc(-c3ccc(N4CCNCC4)nc3)cc21	inactive

test: qHTS to identify inhibitors of the type 1 interferon - major histocompatibility complex class I in skeletal muscle: primary screen against the NCATS Mechanism Interrogation Plate v5.0 (MIPE) Libary (AID 1347411); settings: iHSKM cells + IFN-b, HiBiT-tagged MHC-I luminescence, 24 h; series mostly up to 45.8 µM; further: nearly all actives have a fitted effect of over 65% in size; further: potency means the concentration at half of the fitted maximal effect
In short: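 Seed engineered human myoblasts (HLA-B HiBit) in medium without dexamethasone containing 4 ng/ml IFN-beta; after 1 hr add compound titrations (top 46 uM final). Incubate 24 hrs at 37 C, lyse 10 min with HiBiT reagent, read luminescence.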

Compound	Potency
CN[C@@H]1CN(c2ccc3c(=O)c(C(=O)O)cn(-c4nccs4)c3n2)C[C@@H]1OC	5.09 µM (active)
N#CC(c1ccnc(NCCc2cccnc2)n1)c1nc2ccccc2s1 (stereo not drawn)	14.7 µM (active)
CC(=O)NCCC(=O)N[C@@H](CCC(N)=O)C(=O)N[C@@H](CO)C(=O)N[C@@H](CCC(N)=O)C(=O)N[C@@H](CCC(N)=O)C(=O)N[C@H](C(=O)N[C@@H](Cc1ccccc1)C(=O)N[C@]1(C)CCCCCCC=CCCC[C@@](C)(C(=O)N[C@@H](CCC(N)=O)C(=O)N[C@@H](CC(N)=O)C(N)=O)NC(=O)[C@H](CC(C)C)NC(=O)[C@H](CC(C)C)NC(=O)[C@@H](CCCNC(=N)N)NC(=O)[C@H](Cc2c[nH]c3ccccc23)NC(=O)[C@H](CC(C)C)NC(=O)[C@H](CC(N)=O)NC1=O)[C@H](C)O	inactive
NCC1CCC(C(=O)O)CC1 (stereo not drawn)	inactive
Cc1cc(OCCCS(C)(=O)=O)cc(C)c1-c1cccc(COc2ccc3c(c2)OC[C@H]3CC(=O)O)c1	inactive
Cc1ccc2c(=O)c3cccc(CC(=O)O)c3oc2c1C	inactive
COc1ccc2nc3cc(Cl)ccc3c(Nc3cc(CN4CCCC4)c(O)c(CN4CCCC4)c3)c2n1	18.6 µM (active)
Nc1ccn([C@@H]2O[C@H](CO)[C@@H](O)[C@H]2O)c(=O)n1	inactive
CC[C@H](C=C[C@@H](C)[C@H]1CC[C@H]2[C@@H]3CC=C4C[C@@H](O)CC[C@]4(C)[C@@H]3CC[C@]12C)C(C)C	inactive
N[C@@H](CC(=O)N1CCn2c(nnc2C(F)(F)F)C1)Cc1cc(F)c(F)cc1F	inactive
CCC(c1ccc(O)cc1)C(CC)c1ccc(O)cc1 (stereo not drawn)	inactive
Cc1cn([C@@H]2C[C@@H](O)[C@H](CO)O2)c(=O)[nH]c1=O	inactive
CN(C(Cc1ccc(OS(=O)(=O)c2cccc3cnccc23)cc1)C(=O)N1CCN(c2ccccc2)CC1)S(=O)(=O)c1cccc2cnccc12 (stereo not drawn)	inactive
CC(C)Oc1cc(Nc2nc(N[C@@H](C)c3ccc(F)cn3)ncc2Cl)[nH]n1	1.65 µM (active)
CCCCOCCOc1nc(-c2ccc(C(=O)O)c(F)c2)sc1C	inactive
C#CCN(C)CC1=Cc2ccccc2Oc2ccccc21	inactive

Compound	Potency
CC1=C(CC(=O)O)c2cc(F)ccc2C1=Cc1ccc(S(C)=O)cc1 (stereo not drawn)	inactive
COc1cccc(OC)c1-c1cc(C(=O)NC2(C(=O)O)C3CC4CC(C3)CC2C4)nn1-c1ccnc2cc(Cl)ccc12 (stereo not drawn)	inactive
Cc1ccc(S(=O)(=O)OCC(=O)Nc2ccc(C(=O)O)c(O)c2)cc1	inactive
CNC(=O)c1cc(Oc2ccc(NC(=O)Nc3ccc(Cl)c(C(F)(F)F)c3)c(F)c2)ccn1	23.4 µM (active)
CC[C@H](C)n1cc(C)c2c(C(=O)NCc3c(C)cc(C)[nH]c3=O)cc(-c3ccc(N4CCNCC4)nc3)cc21	inactive
CCCCCCCCCCCCCCCC(=O)O[C@H]1[C@@H](O)[C@@H](O)[C@@H]([C@H](NC(=O)[C@@H]2C[C@@H](CCC)CN2C)[C@H](C)Cl)O[C@@H]1SC	inactive
O=[N+]([O-])c1ccc(Nc2ccccc2-c2ccccc2)c2nonc12	26.2 µM (active)
CN1CCN(c2ncc(-c3cc(Cl)cc(Cl)c3Cl)c(N)n2)CC1	inactive
CCCCc1ccc(NS(=O)(=O)c2ccc(C)c(C(=O)N3CCN(c4cccc(C)c4C)CC3)c2)cc1	inactive
CCOc1ccccc1N=Nc1c(C)[nH]n(-c2nc(-c3ccccc3)cs2)c1=O	inactive
Cn1cc(-c2ccc3nnc(Sc4ccc5ncccc5c4)n3n2)cn1	inactive
CO[C@@H]1C(N(C)C(=O)c2ccccc2)C[C@H]2O[C@]1(C)n1c3ccccc3c3c4c(c5c6ccccc6n2c5c31)C(=O)NC4=O (stereo partly drawn)	inactive
Cn1c(=O)c(Oc2ccc(F)cc2F)cc2cnc(NC3CCOCC3)nc21	inactive
COc1ccc(-c2oc3c(CC=C(C)C)c(O)cc(O)c3c(=O)c2O)cc1	inactive
COC(=O)[C@H](c1ccccc1Cl)N1CCc2sccc2C1	inactive
O=C(O)c1ccc(O)c2ncc(N3CCOCC3)cc12	inactive
